Hits are enriched below; roughly 7.5% of the tested compounds scored in any of these assays.
NPC1 prom act = qHTS Assay for NPC1 Promoter Activators. 2.4% of 320,000 active. Huh7 NPC1 promoter luciferase reporter, 24 h. Potency, µM (top dose mostly 9.22 µM), without a hit: at the top dose activation, actives largely listed as activators; note: % of control where 0% means no effect; nearly all actives have a fitted effect of over 60% in size
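Huh7 cells stably carrying NPC1 promoter–luciferase, plated in Opti-MEM with 10% FBS for 2 h, were exposed to compound in DMSO for 24 h at 37 °C; luciferase reagent was added for 10 min and luminescence read.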
SMN2 splice up = qHTS Assay for Enhancers of SMN2 Splice Variant Expression; 2.8% of 210,000 active; HEK293 SMN2-luciferase splicing reporter, luminescence, 30-36 h; AID 1458, 2008; Potency, µM (highest dose often 46.1 µM), inactives show top-dose activity change, positive = activation, hits mostly activators; note: % of control where 0% means no effect; nearly all actives have a fitted effect of over 55% in size
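qHTS luciferase splicing reporter: luminescence rises when SMN2 exon 7 is included in transfected HEK293 cells. Compound exposure lasted 30-36 h at 37C, with 4.5 mM final sodium butyrate as control, followed by a ONE-Glo read.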
ELG1 genotoxic = qHTS screen for small molecules that induce genotoxicity in human embryonic kidney (HEK293T) cells expressing luciferase-tagged ELG1. 1.3% of 330,000 active. Potency, µM (top dose mostly 46 µM), without a hit: at the top dose activity change, positive = activation, most hits filed as activators. AID 504466, 2011. HEK293T ELG1-luciferase reporter, luminescence, 16 h; note: % of control where 0% means no effect; nearly all actives have a fitted effect of over 60% in size
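Reporter readout depends on ELG1 protein level, which increases with genetic stress. After 16 hr compound exposure at 37 °C, luciferase activity was quantified using ONE-Glo.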
KinaseGlo FLuc = Counterscreen for Luciferase (Kinase-Glo TM) Inhibition. Luciferin 4-monooxygenase (Photuris pensylvanica), Q27757. Kinase-Glo luciferase, ATP luminescence, 8 min. Potency, µM (top dose mostly 38.3 µM), for the others: top-dose activity change, negative = inhibition, most hits filed as inhibitors. 0.28% of 200,000 active; note: % is set by controls: 0 for no effect and ±100 for the full control effect; nearly all actives have a fitted effect of over 60% in size
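Recombinant Kinase-Glo luciferase, 10 uM ATP (linear range), luciferin; imidazole pH 7.2 / KCl / MgCl2 / Tween / BSA buffer; 8 min RT; luminescence.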
FLuc modulator = qHTS profiling assay for firefly luciferase inhibitor/activator using purifed enzyme and Km concentrations of substrates (counterscreen for miR-21 project); AID 588342, 2011; Potency, µM (titrated, usually from 57.5 µM), without a hit: at the top dose activity change, negative = inhibition, usual class: inhibitors; 6.9% of 360,000 active; purified FLuc, Km substrates, luminescence inhibition; Luciferin 4-monooxygenase (Photinus pyralis), P08659;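 note: plate controls were vehicle for no effect and reference inhibitor for full effect; nearly all actives have a fitted effect of over 55% in size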
Target sequence (P08659 whole entry, looked up): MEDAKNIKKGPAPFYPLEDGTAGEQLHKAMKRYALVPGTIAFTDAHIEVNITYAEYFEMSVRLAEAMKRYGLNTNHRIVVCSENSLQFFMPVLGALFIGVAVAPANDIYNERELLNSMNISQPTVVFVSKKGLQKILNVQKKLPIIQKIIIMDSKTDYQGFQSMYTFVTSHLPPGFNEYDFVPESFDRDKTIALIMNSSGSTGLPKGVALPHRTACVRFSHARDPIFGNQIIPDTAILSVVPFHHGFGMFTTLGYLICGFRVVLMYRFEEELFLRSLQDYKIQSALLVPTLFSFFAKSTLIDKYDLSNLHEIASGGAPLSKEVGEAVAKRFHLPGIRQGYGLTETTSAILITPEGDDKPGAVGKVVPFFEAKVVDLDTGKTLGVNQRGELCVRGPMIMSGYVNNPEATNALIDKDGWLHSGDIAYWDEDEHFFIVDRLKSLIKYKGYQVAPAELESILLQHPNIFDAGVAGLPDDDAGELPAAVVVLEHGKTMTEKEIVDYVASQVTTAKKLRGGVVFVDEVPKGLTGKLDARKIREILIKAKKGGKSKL
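Purified P. pyralis luciferase, 10 nM final, with Km-level 10 uM D-luciferin and 10 uM ATP in 50 mM Tris acetate pH 7.5, 10 mM Mg acetate, 0.01% Tween-20, 0.05% BSA; 6-point qHTS titration about 60 µM downward; luminescence read.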
Rab9 prom act = qHTS Assay for Rab9 Promoter Activators. Huh7 Rab9 promoter-luciferase reporter, luminescence, 24 h. Potency, µM (series often up to 9.22 µM), without a hit: top-dose activation, negative = inhibition, actives largely listed as activators. 2.8% of 320,000 active. AID 485297, 2010; note: % of control where 0% means no effect; nearly all actives have a fitted effect of over 60% in size
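Huh7 cells stably carrying a Rab9 promoter-luciferase reporter, 1500 cells per well in OP-MEM I with 10% FBS, treated with compound 24 hours at 37C. Luciferase activity read by luminescence after 10 minutes with Amplite reagent.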
An asterisk follows results filed as active; ? = inconclusive; nt = no result given; [ ] = another dose, or the depositor's remark. Calls come from the whole dose curve; as a rule, active = well fitted curve in the direction sought with a large enough effect; inconclusive = small, poorly fitted or top-dose-only effect, or another doubt; inactive = no such curve, though single readings can be large; an effect the other way counts as inactive or inconclusive. Potency is the fitted concentration of half-maximal effect.

SMILES	NPC1 prom act	SMN2 splice up	ELG1 genotoxic	KinaseGlo FLuc	FLuc modulator	Rab9 prom act
C/C(=C\C(=O)c1ccccc1)NCc1ccc(F)cc1	7.5%	-6.0%	0.1%	-2.5%	19µM*	19.9%
Cc1cccc(-c2cc(C(=O)Nc3ccncc3)c3ccccc3n2)c1	12.8%	nt	-7.4%	nt	23.9µM*	1.7%
Cn1nnnc1SCC(=O)NC1CCCC1	-0.4%	nt	1.3%	nt	-0.9%	-1.2%
O=C(/C=C/c1ccc(Cl)cc1Cl)NCc1ccncc1	3.5%	-19.7%	0.0%	1.4%	?	3.1%
COCc1cc(=O)n2c([nH]c3ccccc32)c1C#N	-0.6%	?	18.8%	-8.7%	19µM*	8.1%
O=C(NCCCN1CCCCC1)C1CCC(CNS(=O)(=O)c2cccc3nsnc23)CC1 (centres undefined)	-2.7%	nt	-0.7%	nt	-0.6%	-7.6%
Cc1nc(NC(=O)COC(=O)CCc2nc3ccccc3s2)c(Cl)cc1Cl	-1.8%	-8.4%	0.8%	-2.0%	0.8%	-9.3%
O=C(CSc1ccc(-c2nc3ccccc3[nH]2)cn1)N1CCN(C(=O)c2ccco2)CC1	-0.7%	-11.8%	-15.1%	-18.8%	10.7µM*	10.2%
COC(=O)C(=O)C/C(=N/Nc1ncnc2ccccc12)c1ccc(Cl)cc1	-7.4%	nt	4.8%	nt	9.53µM*	-1.3%
COc1ccc(N2CCN(S(=O)(=O)c3c(C)nc4sc(C)cn4c3=O)CC2)cc1	nt	nt	nt	nt	-1.7%	nt
Cc1ccnc2ccc(-c3nc4ccccc4o3)cc12	?	17.8µM*	?	-13.0%	5.36µM*	3.55µM*
CN(C)c1ccc(/C=C(/C#N)C(=O)NCc2ccccc2)o1	?	12.6µM*	?	4.0%	?	?
CC(=O)Nc1cccc(-c2nc3ccc(NC(C)=O)cc3[nH]2)c1	4.3%	-16.2%	0.7%	-21.3%	15.1µM*	-4.5%
O=C(Nc1cccc(C(=O)N2CCN(c3cccc(Cl)c3)CC2)c1)c1ccccc1	0.2%	-22.8%	-18.7%	-1.3%	-5.4%	0.6%
CN(C)S(=O)(=O)c1ccc(-c2csc(N/N=C/c3ccc(O)cc3)n2)cc1	-20.0%	nt	?	nt	10.7µM*	-34.1%
COc1cc(/C=N/NC(=S)NC2CC3CC2C2C=CCC32)ccc1O (centres undefined)	24.5%	nt	4.9%	nt	?	2.2%
c1ccc(Cc2nnc3sc(-c4ccc5c(c4)OCCO5)nn23)cc1	8.9%	4.2%	?	0.8%	13.5µM*	?
Cc1ccc(-c2nc3c4ccccc4ccn3c2CN2CCCCC2)cc1	1.2%	nt	8.5%	nt	?	11.8%
O=C(Nc1cccc(C(=O)N2CCN(c3ccc(F)cc3)CC2)c1)c1nsc2ccccc12	nt	nt	nt	nt	0.849µM*	nt
Cc1ccc(CN2CC(C(=O)Nc3ccncc3)CC2=O)cc1 (centres undefined)	-0.8%	nt	-2.5%	nt	-0.5%	14.9%
O=C(Nc1ccccn1)C(=O)Nc1ccccn1	1.41µM*	nt	4.61µM*	nt	5.36µM*	1.26µM*
O=c1c2c3c(sc2ncn1/N=C/c1ccncc1)CCCC3	-0.1%	3.6%	-2.0%	-1.5%	?	0.2%
COc1cccc(C2=NNC(=NCc3ccccc3)SC2)c1	19.3%	?	2.3%	-1.4%	21.3µM*	?
CC1NC(C(=O)O)Cc2c1[nH]c1ccccc21 (centres undefined)	nt	-0.5%	nt	nt	nt	nt
CCOC(=O)c1ccc(NC(=O)Nc2ccccn2)cc1	2.51µM*	nt	?	-6.8%	2.69µM*	1.26µM*
O=C(NNC(=O)c1ccc(Br)o1)c1csc(N2CCOCC2)n1	2.1%	nt	2.6%	nt	-19.6%	3.7%
CCOC(=O)c1sc(NC(=O)CC2OC(=O)c3ccccc32)nc1C (centres undefined)	-3.4%	nt	1.6%	nt	?	0.2%
O=C(CCC(=O)N1CC2CCCN2c2ccccc21)NCc1ccc(Cl)cc1 (centres undefined)	nt	nt	nt	nt	-9.1%	nt
O=C(Nc1ccc(-c2nc3ccccc3[nH]2)cc1)c1ccco1	0.708µM*	6.31µM*	1.84µM*	?	4.26µM*	2.24µM*
Cc1ccc2c(c1)-n1c(nc3ccccc3c1=O)C(CC(C)C)NC2=O (centres undefined)	nt	nt	3.1%	nt	nt	nt

From PubChem BioAssay
